Assay results from ChEMBL document CHEMBL1157539, “Thousands of chemical starting points for antimalarial lead identification” (Nature, 2010).
Over roughly 13,000 compounds, “IFI” has its median near 4; the highest 2% begin near 17. The sample holds the highest values, similar compounds and a random draw of the others, so the mix is not that of the screen.

test: GSK_TCMDC: Inhibition Frequency Index (IFI). The number of non-kinase HTS assays where a compound showed > 50 % inhibition, expressed as a percentage of the number of such assays in which the compound was tested; assay type: functional

Row | SMILES | IFI [%]
1 | CC(C)c1ccc(CN2CCC(CNC(=O)c3cc(-c4cccc(F)c4)cs3)C2)cc1 (stereo unspecified) | 14.3
2 | CN1CCN(S(=O)(=O)c2cccc(Nc3nccc(N(C)c4ccc5c(c4)nc(NC(=O)c4cccs4)n5C)n3)c2)CC1 | 2.26
3 | COc1cccc(CCc2ccc(O)c3c2C[C@H]2C[C@H]4[C@H](N(C)C)C(O)=C(C(N)=O)C(=O)[C@@]4(O)C(O)=C2C3=O)c1 | 8.41
4 | Cc1ccc2c(c1)c(C1CCN(C(=O)c3ccc([N+](=O)[O-])o3)CC1)cn2C | 4.35
5 | CC(Sc1nnc(-c2cccs2)[nH]1)C(=O)c1c[nH]c2ccccc12 (stereo unspecified) | 1.92
6 | COc1cc(CNCCCCCCNCc2cc(OC)c(OC)c3ccccc23)c2ccccc2c1OC | 7.41
7 | C[C@H](Cc1ccc(OCCCCOc2ccc(C[C@@H](C)NC[C@H](O)c3cccc(Cl)c3)cc2)cc1)NC[C@H](O)c1cccc(Cl)c1 | 11.6
8 | C[C@H](Cc1ccc(C[C@@H](C)NCC(O)c2cc(Cl)c(N)c(Cl)c2)cc1)NCC(O)c1cc(Cl)c(N)c(Cl)c1 (stereo partly specified) | 9.35
9 | COc1ccc(N(c2nc(-c3cc(Cl)ccc3Cl)cs2)C2CCNC2)cc1 (stereo unspecified) | 20
10 | CN(N=Cc1ccccc1)C(=N)NCCCC#Cc1cccc(CN2CCCC2)c1 | 4.23
11 | CON=Cc1sc(CNCCCN=c2cc(O)c3ccccc3[nH]2)c(C)c1Br | 6.52
12 | COc1ccc2[nH]ccc(=NN=Cc3ccc(Cl)cc3)c2c1 | 0.74
13 | CCOc1ccccc1N1CCN(CCCNC(=O)/C(=C/C=C/c2cc3cc(Cl)c(Cl)cc3[nH]2)OC)CC1 | 10.8
14 | COc1ccc(CCCN2C(=O)C(c3ccccc3)(c3ccccc3)N=C2N)cc1 | 8.65
15 | FC(F)(F)COc1ccc2ccccc2c1CCNCCCCNCCc1c(OCC(F)(F)F)ccc2ccccc12 | 23.4
16 | O=C(NCCCCN1CCC(c2ccc(-c3ccco3)cc2)CC1)c1ccc(NC(=O)c2ccc(Cl)cc2)cc1 | 5.98

Row | SMILES | IFI [%]
17 | CS(=O)(=O)NCCCNCc1ccc(-c2ccc(-c3nc4cc(C(F)(F)F)ccc4[nH]3)cc2)cc1 | 5.94
18 | NC(=O)c1cccc(C(=O)Nc2ccc(-c3cccc(-c4nc5cc(F)ccc5[nH]4)c3)cc2)c1 | 1.74
19 | C[C@H](Cc1ccc(OCCCOc2ccc(C[C@@H](C)NC[C@H](O)c3cccc(Cl)c3)cc2)cc1)NC[C@H](O)c1cccc(Cl)c1 | 13.1
20 | COc1ccc(Nc2nccc(NCC(O)c3cccc(C(F)(F)F)c3)n2)cc1 (stereo unspecified) | 15.3
21 | CC(C)N1CCC(N(Cc2ccc(-c3ccc(C(F)(F)F)cc3)cc2)C(=O)Cn2c(CCc3cccc(F)c3F)nc(=O)c3cccnc32)CC1 | 16.1
22 | Cc1cc(N2CCCC2)nc(Nc2ccc(NC(=O)COc3ccccc3)cc2)n1 | 22.2
23 | O=[N+]([O-])c1ccc(CNCCCCCCNCc2ccc([N+](=O)[O-])c3ccccc23)c2ccccc12 | 10.3
24 | CCCCC(CC)CN1C(=O)C(c2ccccc2)(c2ccccc2)N=C1N (stereo unspecified) | 16.3
25 | Cc1cccc(CNc2nc(C)cc(N[C@@H](Cc3ccccc3)C(=O)NC3CCCC3)n2)c1 | 27.3
26 | CCc1ccc(CN2CCC(CNC(=O)c3cc(-c4cccc(C(F)(F)F)c4)cs3)C2)cc1 (stereo unspecified) | 14
27 | N#Cc1ccc(N2CCN(Cc3cccc(-c4cccc(-c5nc6cc(C(F)(F)F)ccc6[nH]5)c4)c3)CC2)nc1 | 1.92
28 | N=C(NCC1CC1c1ccccc1)c1cccc(C(=N)NCC2CC2c2ccccc2)n1 (stereo unspecified) | 5.65
29 | N=C(N)NN=Cc1ccccc1OCc1ccccc1Cl | 6.72
30 | O=C(/C=C/c1ccc(Cl)c(Cl)c1)N1CCN(C(=O)Nc2cccc(C(F)(F)F)c2)CC1 | 24.2
31 | CCN(CC)CCNC(=O)/C(=C/C=C/c1cc2cc(Cl)c(Cl)cc2[nH]1)OC | 7.63
